In the library only some 2.2% were active in any assay of this set; here they are far more common.
PLC-beta3 inh = human PLC-beta3 inhibitors, primary screen, biochemical, fluorescence. 1-phosphatidylinositol 4,5-bisphosphate phosphodiesterase beta-3 (Homo sapiens), Q01970. Purified PLC-beta3, fluorogenic substrate. inhibition, % at 12.2 µM. hit rate 0.18% among 370,000. AID 720704, 2013; in the data active means inhibition above about 11%;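 further: 0% = median of compound wells on plate and 100% = full blocker control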
PLC-gamma1 inh = PLC-gamma1 enzyme inhibitors, primary screen, biochemical, fluorescence, purified enzyme; 1-phosphatidylinositol 4,5-bisphosphate phosphodiesterase gamma-1 (Homo sapiens), P19174; fluorogenic substrate; inhibition, % at 12.2 µM; hit rate 0.84% among 370,000; in the data active means inhibition above about 9.5%
Rce1 inhib = yeast Rce1p protease inhibitors, primary screen, biochemical, fluorescence, cell-free homogeneous. CAAX prenyl protease 2 (Saccharomyces cerevisiae (strain ATCC 204508 / S288c)), Q03530. yeast membranes, quenched prenylated peptide cleavage fluorescence. calls only. hit rate 0.27% among 290,000;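 active means fall in fluorescence gain of 50% or more versus controls, with final raw signal at or below 3038400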;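 further: plate controls were neutral control wells for no effect and wells lacking membranes for full effect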
Target sequence (Q03530 whole entry, looked up): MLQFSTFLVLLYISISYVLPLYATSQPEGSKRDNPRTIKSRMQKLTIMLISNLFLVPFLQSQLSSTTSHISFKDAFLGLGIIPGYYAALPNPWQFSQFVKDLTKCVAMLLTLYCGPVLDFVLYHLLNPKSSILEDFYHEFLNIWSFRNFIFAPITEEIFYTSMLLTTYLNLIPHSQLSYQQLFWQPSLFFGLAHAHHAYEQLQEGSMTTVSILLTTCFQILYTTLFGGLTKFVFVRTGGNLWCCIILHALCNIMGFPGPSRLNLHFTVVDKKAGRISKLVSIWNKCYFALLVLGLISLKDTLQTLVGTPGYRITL
PfM18AAP inh-1 = PfM18AAP inhibitors, malaria aminopeptidase, primary screen, biochemical, QFRET, recombinant enzyme; inhibition, % at 7.35 µM; AID 1822, 2009; H-Glu-NHMec fluorogenic cleavage; hit rate 1.2% among 290,000; M18 aspartyl aminopeptidase (Plasmodium falciparum 3D7);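 active means inhibition above the campaign mean inhibition over all tested compounds plus 3 SD, cut at about 28% in these data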;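 further: 0% = plate median of test compound wells and 100% = 2 mM ZnCl2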
NPR1 activator = GC-A stimulated cGMP production enhancers – HEK293 GC-A cells, cGMP TR-FRET, EC30 ANP, primary screen. hit rate 0.14% among 370,000. Atrial natriuretic peptide receptor 1 (Homo sapiens), P16066. activation, % at 10 µM. 0% at EC30 ANP, 100% saturating ANP; in the data active means activation above about 40%
NPR2 activator = human GC-B receptor activators, primary screen, HEK293 GC-B cells, cGMP TR-FRET, EC30 CNP; 0% at EC30 CNP, 100% saturating CNP; hit rate 0.11% among 370,000; Atrial natriuretic peptide receptor 2 (Homo sapiens), P20594; activation, % at 10 µM;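 active means activation at 10 µM reaching about 35% in either raw or pattern-adjusted values, limit read from the data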
PfM18AAP inh-2 = PfM18AAP inhibitors, malaria aminopeptidase, confirmation, biochemical, QFRET, recombinant enzyme, triplicate. shares compounds with PfM18AAP inh-1. H-Glu-NHMec fluorogenic cleavage. inhibition, % at 7.35 µM. hit rate 28% among 2,400;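 active means mean inhibition over replicate wells above the hit cutoff set for the earlier primary screen, cut at about 29% in these data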;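 further: 0% = median of test compound wells and 100% = 2 mM ZnCl2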
CTSL1 counter = cathepsin L1 inhibitors, retest, confirmation, counter-screen for PFM18AAP inhibitor project, biochemical, QFRET, triplicate. shares compounds with PfM18AAP inh-1. purified cathepsin L1, Z-Leu-Arg-MCA fluorescence. 2,400 tested, under 10 active. inhibition, % at 5.96 µM;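 active means average inhibition across replicates above the hit cutoff set in the earlier primary screen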;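 further: 0% = median of test compound wells and 100% = Z-Phe-Ala-diazomethylketone 1 µM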
* marks the source's active call; other numbers are inactive results; i = inactive; nt = no result shown.

SMILES	PLC-beta3 inh	PLC-gamma1 inh	Rce1 inhib	PfM18AAP inh-1	NPR1 activator	NPR2 activator	PfM18AAP inh-2	CTSL1 counter
CC(C)(C)c1ccc(NNC(=O)C2CCC2)cc1	-8	-1	i	40*	8	-5	-20	4
O=C(NNc1nc2ccccc2nc1C(F)(F)F)c1ccccc1	-8	-5	i	34*	1	-6	-3	1
CCOC(=O)C1CCN(C(=O)C(C)(C)NC(=O)Nc2ccc(Cl)cc2Cl)CC1	1	5	nt	nt	-3	-3	nt	nt
O=S1(=O)c2c(NCc3ccco3)cccc2Oc2ccccc2CN1Cc1cn(Cc2ccc(Cl)cc2)nn1	-76	-50	nt	nt	1	2	nt	nt
CN(CCCNC(=O)C1CCC(=O)N1Cc1ccccc1Cl)c1ccccc1 (stereo not given)	2	2	i	0	-6	-3	nt	nt
Cc1ccc(S(=O)(=O)CCC(=O)NCc2ccc(Cl)cc2)cc1	2	7	i	-5	3	2	nt	nt
Cc1cccnc1NC(=O)Nc1ccc(F)cc1	1	-2	i	-2	10	-1	nt	nt
Cc1ccc(NC(=O)Nn2cnnc2)cc1	-7	2	i	45*	4	4	37*	1
O=C(N/N=C/c1ccncc1)c1cc2ccccc2o1	-9	-10	i	-2	-8	0	nt	nt
COc1ccccc1NC(=O)NNC(=O)c1ccc2ccccc2c1O	-108	-74	i	33*	3	7	4	0
COC(=O)[C@]12C[C@H](CC(=O)NCC34CC5CC(CC(C5)C3)C4)C(=O)N(CCc3ccc(OC)c(OC)c3)C1=C[C@H](C(C)C)O[C@@H]2C1CC1	2	1	nt	nt	-3	1	nt	nt
Oc1ccc(/C=N/n2c(COc3ccccc3)n[nH]c2=S)c(O)c1	-11	-3	i	33*	-1	-4	12	3
CCCc1c(Cc2cccc(F)c2)ncn1CCc1ccccc1OC	2	3	nt	nt	-7	-3	nt	nt
Cc1ccc(CNC(=O)CCS(=O)(=O)c2cc3c(cc2Br)CCN3C(=O)C2CC2)o1	0	-4	nt	nt	-16	-11	nt	nt
Cc1cc(N/N=C/c2ccccc2O)nc(-c2ccccc2O)n1	-43	-43	i	42*	3	5	40*	9
O=C1NN(c2ccccc2)C(=O)/C1=C\c1coc2ccc(O)cc2c1=O	-39	-13	i	37*	-3	-7	-4	-6
CCN(CCCNC(=O)c1ccc(N2CCCC2=O)cc1)c1cccc(C)c1	-1	2	i	41*	-3	4	-17	2
CCOC(=O)N(C)C[C@H]1OCc2cn(nn2)CCCC(=O)N([C@@H](C)CO)C[C@@H]1C	0	-1	nt	nt	0	-3	nt	nt
COCc1cccc(-c2cc(C(=O)OC)c3n(c2=O)CCC3)c1	-2	-1	nt	nt	3	-2	nt	nt
Brc1ccc2nc(CSc3ncn[nH]3)cn2c1	2	-5	i	66*	-2	-8	30*	3
CC(=O)Nc1ccc(S(=O)(=O)Nn2cnnc2)cc1	3	-1	i	37*	0	3	36*	6
COc1ccc(/C=N/Nc2nonc2N)cc1	3	-2	i	32*	-2	-5	-30	-2
O=C(O)C(Cc1ccccc1)n1cccc1 (stereo not given)	-4	-3	i	-5	2	-4	nt	nt

Compound activity from PubChem.
